esBAF inh: Bmi1 luciferase reporter increase in mESCs, primary screen, esBAF inhibitor project, mouse ES cells, Bmi1 luciferase knock-in, single point | 24 h; 100% = twice the neutral-well signal | reporter increase, % at 12.5 µM | hit rate 2% among 350,000 | AID 602393, 2012; in the data active means activation above about 40%;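 further: 0% = median of the plate's neutral control wells and 100% = double that signal; a rise in the Bmi1 reporter signal indicates esBAF inhibition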
NadD inh: inhibitors of S. aureus NadD, primary screen, biochemical, colorimetric, uHTS; hit rate 0.78% among 360,000; inhibition, % at 20 µM; Nicotinate-nucleotide adenylyltransferase NadD (Staphylococcus aureus N315); purified NadD enzyme, colorimetric absorbance read-out; in the data active means inhibition above about 26%
SKN-1 block: suppressors of acrylamide-induced Pgst-4::GFP reporter in worms, primary screen, SKN-1 inhibitor project, whole organism, uHTS, GFP/RFP fluorescence ratio, strain VP596; C. elegans VP596 Pgst-4::GFP/RFP ratio, 24 h; AID 624304, 2012; inhibition, % at 21.8 µM; hit rate 0.49% among 360,000;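 active means interference check ratio from 0.5 to 1.5 plus GFP to RFP signal ratio inhibition reaching or exceeding a fixed threshold, cut at about 30% in these data, passing the limit was not always enough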
GRIN3A LBD mod: binders of NR3A ligand-binding domain, primary screen, biophysical, differential scanning fluorimetry, uHTS. Glutamate receptor ionotropic, NMDA 3A (GRIN3A) ligand-binding domain. NR3A LBD differential scanning fluorimetry, Tm shift; 0% = protein alone, 100% = glycine-bound protein. Tm shift relative to glycine control, % at 25 µM. hit rate 2.5% among 340,000;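 active means melting temperature shift of at least 10% of the positive control shift, at one fixed dose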
SMARCA2 activ: SMARCA2 (BRM) function activators, primary screen, cell-based, luminescence, high throughput. AID 652017, 2013. activation, % at 9.1 µM. hit rate 1% among 370,000. MG213 cells, MMTV-luciferase reporter, dexamethasone, overnight; in the data active means activation above about 7.8%;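 further: 0% = vehicle wells and 100% = reference activator wells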
Vif inh: HIV Vif self-association inhibitors, primary screen, imaging, HEK293T, single point | HEK293T cells, Vif self-association by quenched fluorescence, 24 h | inhibition, % at 7.49 µM | hit rate 0.35% among 340,000; in the data active means inhibition above about 50%, passing the limit was not always enough
Numbers without * were called inactive; . = no result given. Most compounds without a hit are left out; they make up all but 5.2% or so of the library.

SMILES	esBAF inh	NadD inh	SKN-1 block	GRIN3A LBD mod	SMARCA2 activ	Vif inh
COc1ccc(C(=O)CCC(=O)Nc2cccc(Cl)c2)cc1	-1	-6	-6	0	-2	-1
Cc1nn(C)cc1/C=N/NC(=S)Nc1ccc(Cl)cc1Cl	15	-1	4	18*	-1	1
CCCNC(=O)N[C@@H]1CC[C@@H](CC(=O)NC2CCC2)O[C@H]1CO	3	.	.	.	.	.
Fc1cccc(F)c1/C=C/c1ccc2ccccc2n1	.	-7	51*	7	3	-7
CN(C)c1ccc(/C=C/c2ccc3ccccc3[n+]2C)cc1	-65	16	88	-3	-9	-32
COC(=O)c1ccc(O)cc1	2	1	-15	-2	-3	-9
C[C@H]1CN([C@@H](C)CO)C(=O)c2cc(NC(=O)Nc3ccccc3)ccc2O[C@H]1CN(C)C(=O)Nc1ccccc1	0	.	.	.	.	.
CCn1c(=S)sc2c(=O)n(CC(=O)Nc3ccc(Cl)cc3)c(C)nc21	1	3	24	15*	-2	1
Cn1c(=O)c2[nH]c(-c3ccccc3)c(O)c2n(C)c1=O	.	-2	-6	12*	0	-9
O=C(Nc1ccccc1F)c1ccc(-c2cccc([N+](=O)[O-])c2)o1	27	-11	15	-4	3	5
COCc1nnc(NC(=O)c2ccc(S(=O)(=O)N3CCCc4ccccc43)cc2)o1	.	11	-10	-5	-2	0
Clc1cccc(-c2ccc(-c3nc4ccccn4c3NCc3ccccc3)cc2)c1	50*	-1	9	20*	3	-1
C[C@H]1CN([C@@H](C)CO)C(=O)c2cc(C#CC3(O)CCCC3)cnc2O[C@@H]1CN(C)C(=O)CC1CC1	7	.	.	.	.	.
O=C(CCn1c(=O)oc2ccccc21)Nc1ccc2c(c1)OCCO2	57*	-1	-3	-3	1	.
CC(=O)Nc1cccc2c1Cc1ccccc1-2	51*	-1	-5	36*	.	-1
CCc1ccc(CNC(=O)Cc2ccc(NC(=O)C3=C(C)OCCS3)cc2)cc1	21	1	3	0	2	3
O=C(CNC(=O)c1sc2ccccc2c1Cl)NC1CC1	22	-7	1	2	3	-12
Cn1c(-n2c(-c3ccco3)nc3ccccc3c2=O)nc2ccccc21	49*	4	16	-2	4	-6
CNC[C@@H]1Oc2cc(C#Cc3ccncc3)ccc2S(=O)(=O)N([C@H](C)CO)C[C@@H]1C	-2	.	.	.	.	.
COc1ccc2oc(=O)c(C(=O)Nc3cccc(C(C)=O)c3)cc2c1	38	-4	6	2	0	-1
CCOC(=O)Nc1nc(-c2ccc(F)cc2F)cs1	.	-2	56*	-3	3	-2
CCOC(=O)c1csc(NC(=O)c2ccccc2)n1	50*	-8	10	0	1	0
Cc1ccccc1S(=O)(=O)Nc1nc2ccccc2nc1NCCO	-4	0	-9	2	0	52*
CC(C)NC(=O)N(C)C[C@H]1OCCCC[C@H](C)Oc2ccc(NS(=O)(=O)c3ccc(F)cc3)cc2C(=O)N([C@H](C)CO)C[C@H]1C	-10	.	.	.	.	.
NC(=O)c1cccc(-c2cc(Nc3ccc(OC(F)(F)F)cc3)ncn2)c1	.	-7	8	25*	-2	.
SMILES	esBAF inh	NadD inh	SKN-1 block	GRIN3A LBD mod	SMARCA2 activ	Vif inh
Cc1cccc(C2=NN(c3ccccc3)[C@@H](C(=O)N3CCOC3=O)[C@@H]2c2ccccc2)c1	4	9	6	-2	-6	0
NC(=O)c1ccsc1NC(=O)COC(=O)c1ccc(Cl)c(N)c1	0	6	3	23*	1	-4
CCN(CC)CC(=O)Nc1cccc2c1C(=O)c1ccccc1C2=O	.	7	21	0	-2	5
COCC#Cc1ccc2c(c1)O[C@@H](CN(C)Cc1ccccc1F)[C@H](C)CN([C@H](C)CO)S2(=O)=O	-1	.	.	.	.	.
N#Cc1cccc(C#N)c1Oc1ccc(S(=O)(=O)Nc2ccc(Cl)cc2)cc1	.	-6	8	10*	-3	-9
O=C(CSc1nc2ccccc2s1)Nc1ccc2c(c1)oc1ccccc12	.	-1	2	39*	-1	2
C[C@H]1CN([C@@H](C)CO)C(=O)CCCn2cc(nn2)CO[C@H]1CN(C)S(=O)(=O)c1ccc(C#N)cc1	-2	.	.	.	.	.
CCCn1cc(SCC(=O)Nc2cc(C)on2)c2ccccc21	-5	-1	10	-1	-3	1
O=C(Nc1ccccc1)N1C[C@H]2[C@@H](c3ccccc31)[C@@H](CO)N2C(=O)c1ccccc1F	23	.	.	.	.	.
NS(=O)(=O)c1ccc(CCNC(=O)C2CCC(CNS(=O)(=O)c3ccc(Br)s3)CC2)cc1 (stereo not given)	.	-3	4	13*	0	1
CCC(=O)N(C)C[C@@H]1Oc2ncc(C#CCC(C)C)cc2C(=O)N([C@H](C)CO)C[C@@H]1C	5	.	.	.	.	.
CCCn1c(=O)c(C(=O)Nc2ccccc2N)c(O)c2ccccc21	43*	7	9	.	-4	-3
C[C@H](CO)N1C[C@H](C)[C@@H](CN(C)S(=O)(=O)c2ccccc2)OCCCC[C@H](C)Oc2ccc(NS(=O)(=O)c3ccc(F)cc3)cc2C1=O	-4	.	.	.	.	.
O=C(Nc1nc(-c2ccccc2)cs1)c1ccccc1NS(=O)(=O)c1ccc(F)cc1	.	10	24	32*	-8	-15
Cc1cc2[nH]c3ccccc3c2c(C)n1	.	1	-7	0	1	-2
CC(=O)Nc1ccc(S(=O)(=O)N(C)CC(=O)OCC(=O)c2ccc[nH]2)cc1	.	-1	10	-1	-5	-1
C[C@@H]1CCCCO[C@@H](CN(C)C(=O)C2CCCCC2)[C@@H](C)CN([C@@H](C)CO)C(=O)c2cc(NC(=O)Nc3ccc(C(F)(F)F)cc3)ccc2O1	-9	.	.	.	.	.

Screens deposited in PubChem by several laboratories.
